{"source": "PubChem BioAssay AID624125", "about": "(The Scripps Research Institute Molecular Screening Center, 2012)", "note": "The whole screen tested about 360,000 compounds, of which about 2,600 (0.72%) were called active.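 Rule for the calls: active = inhibition above its plate's cutoff, the mean inhibition of sample wells plus 3 SD (cut at about 27% in these data); inactive = the rest.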 The list comes from a sample in which actives are over-represented; it also holds similar structures and randomly drawn compounds."}
{"molecular_target": "Muscarinic acetylcholine receptor M4 (Homo sapiens) (UniProt P08173)", "sequence (P08173 whole entry, looked up)": "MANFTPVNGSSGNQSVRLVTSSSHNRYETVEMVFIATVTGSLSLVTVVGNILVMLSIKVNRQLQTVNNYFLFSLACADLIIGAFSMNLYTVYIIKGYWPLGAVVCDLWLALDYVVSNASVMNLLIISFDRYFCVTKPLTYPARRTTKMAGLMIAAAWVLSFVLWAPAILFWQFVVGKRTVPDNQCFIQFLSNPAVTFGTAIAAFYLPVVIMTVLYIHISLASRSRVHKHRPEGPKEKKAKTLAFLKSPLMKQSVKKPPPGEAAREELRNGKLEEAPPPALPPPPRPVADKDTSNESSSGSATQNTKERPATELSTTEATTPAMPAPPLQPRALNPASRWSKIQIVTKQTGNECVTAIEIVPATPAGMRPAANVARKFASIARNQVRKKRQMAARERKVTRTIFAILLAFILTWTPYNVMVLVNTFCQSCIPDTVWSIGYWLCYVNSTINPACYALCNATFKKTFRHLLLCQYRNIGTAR", "assay": "CHRM4 blockers of acetylcholine calcium response – CHO cells, Fluo-8 calcium fluorescence, primary screen (AID 624125);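 note: 0% = acetylcholine EC80 with DMSO and 100% = DMSO without agonist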", "conditions": "CHO-hM4 cells, ACh EC80, Fluo-8 calcium fluorescence; at 3 µM; active compounds read high"}
{"compound": "CN(CCc1ccccn1)C(=O)c1ccc(OC2CCN(Cc3ccccn3)CC2)cc1", "inhibition": "10.3% (inactive)"}
{"compound": "CCOCCCNC(=O)C(NC(=O)c1ccc(=O)[nH]c1)c1ccc(C)cc1", "note": "(centres undefined)", "inhibition": "-5.59% (inactive)"}
{"compound": "CCOC(=O)C1=CN(Cc2ccc(Br)cc2)S(=O)(=O)NC1C", "note": "(centres undefined)", "inhibition": "-12.5% (inactive)"}
{"compound": "Cc1nn(Cc2ccccc2)c(C)c1CNC(=O)c1ccc(F)c(S(=O)(=O)N2CCOCC2)c1", "inhibition": "-8.04% (inactive)"}
{"compound": "CC(C)(C)C(=O)COC(=O)c1cc(S(=O)(=O)N2CCCCC2)ccc1N1CCOCC1", "inhibition": "-6.6% (inactive)"}
{"compound": "CCCCNC(=O)CSc1nc2ccc(NC(=O)CSc3nnc(N)s3)cc2s1", "inhibition": "4.39% (inactive)"}
{"compound": "CC1(C)C2CC[C@]3(C)C(CC=C4[C@@H]5C[C@@](C)(CO)CC[C@]5(C(=O)O)CC[C@]43C)[C@@]2(C)CC[C@@H]1O", "note": "(some centres undefined)", "inhibition": "45.8% (active)"}
{"compound": "O=C(CSc1ccc(-c2ccccn2)nn1)Nc1ccccc1", "inhibition": "5.15% (inactive)"}
{"compound": "CCN(CC(=O)Nc1ccc(OC)cc1)C(=O)c1ccc(=O)n(Cc2ccccc2)n1", "inhibition": "6.9% (inactive)"}
{"compound": "COc1ccc(S(=O)(=O)N2CCCC(C(=O)N3CCN(C)CC3)C2)cc1C", "note": "(centres undefined)", "inhibition": "-3.22% (inactive)"}
{"compound": "COc1ccc(OCCCCN2CCC(C)CC2)cc1", "inhibition": "9.1% (inactive)"}
{"compound": "Cc1coc2c1c(C)cc1oc(=O)c(CC(=O)NCC(=O)N[C@H](C(=O)O)C(C)C)c(C)c12", "inhibition": "12.9% (inactive)"}
{"compound": "COc1ccc(OCC(=O)Nc2cc(C)c(Cl)cc2OC)c([N+](=O)[O-])c1", "inhibition": "-4.9% (inactive)"}
{"compound": "COc1cccc(CNC(=O)CCC2CCCN(C(=O)c3cc(C)[nH]n3)C2)c1", "note": "(centres undefined)", "inhibition": "-0.4% (inactive)"}
{"compound": "O=C(O)C(c1cccs1)C1(O)CCCCC1", "note": "(centres undefined)", "inhibition": "5.22% (inactive)"}
{"compound": "CC(Sc1nncn1C)C(=O)Nc1cc(C(F)(F)F)ccc1N1CCOCC1", "note": "(centres undefined)", "inhibition": "-5.32% (inactive)"}
{"compound": "CCCCN1C(N)=NC[C@@H]1CC1CCCCC1", "inhibition": "-1.98% (inactive)"}
{"compound": "CC1(C)CC(N2CCN(C(c3ccccc3)c3ccccc3)CC2)=CC(=[N+]2CCCCC2)C1", "inhibition": "56.8% (active)"}
{"compound": "Nc1c(C(=O)c2cccs2)sc2nsc(SCCN3CCCCC3)c12", "inhibition": "42% (active)"}
{"compound": "C=C(C)c1cccc(C(C)(C)NC(=O)NCCN(CC)CC)c1", "inhibition": "61.6% (active)"}
{"compound": "Cc1sc2nc(CSCC(=O)Nc3c(Cl)cccc3Cl)[nH]c(=O)c2c1C", "inhibition": "-1.67% (inactive)"}
{"compound": "COc1ccc(C(C#N)N2N=C(C)CC2(C)C)cc1", "note": "(centres undefined)", "inhibition": "-4.9% (inactive)"}
{"compound": "CCCCNCCS(=O)(=O)NCc1ccccc1", "inhibition": "7.64% (inactive)"}
{"compound": "CC1O[C@@H](OC2C(O)C(C)O[C@H](OC(=O)[C@]34CCC(C)(C)C[C@H]3C3=CCC5[C@@]6(C)CC(O)C(O[C@@H]7OC(CO)C(O)[C@@H](O)[C@@H]7O)[C@@](C)(C(=O)O)C6CC[C@@]5(C)[C@]3(CO)CC4)C2O[C@H]2OC(C)[C@@H](O[C@@H]3OCC(O[C@@H]4OC(CO)C(O)[C@H](O)C4O)[C@@H](O)[C@@H]3O)[C@H](O)C2O)C(O)C(O)C1O", "note": "(some centres undefined)", "inhibition": "4.49% (inactive)"}
{"compound": "Cc1ccc(OCCNC(=O)CCNS(=O)(=O)c2ccc(Br)cc2)cc1", "inhibition": "-11.5% (inactive)"}
{"compound": "Cc1ccc(S(=O)(=O)N2CCOCC2)cc1C(=O)NC(=S)N(Cc1ccccc1)C(C)C", "inhibition": "0.9% (inactive)"}
{"compound": "Cn1c2c(c(=O)n(C)c1=O)C1c3ccccc3OCC1C(C)(C)O2", "note": "(centres undefined)", "inhibition": "-10.5% (inactive)"}
{"compound": "COc1ccc(-c2cn(-c3ccc(C)cc3)c(=O)n2CC(=O)Nc2ccc(OC)c(OC)c2)cc1", "inhibition": "4.43% (inactive)"}
{"compound": "COc1ccc(COC(=O)c2n[nH]c3ccccc23)cc1F", "inhibition": "3.64% (inactive)"}
{"compound": "COc1ccccc1CNC(=O)c1ccc(Cl)c(S(=O)(=O)N2CCCC2)c1", "inhibition": "-5.41% (inactive)"}
{"compound": "OC(c1ccccc1)(c1ccccc1)C1CCN(CCCOc2ccccc2)CC1", "inhibition": "91.6% (active)"}
{"compound": "Cc1cc([N+](=O)[O-])c(NC2CCCCC2)c([N+](=O)[O-])c1", "inhibition": "7.51% (inactive)"}
{"compound": "FC(F)(F)c1cccc(-c2cc3ccccc3nc2N2CCCC2)c1", "inhibition": "2.79% (inactive)"}
{"compound": "CN(CCC#N)c1ncnc2scc(-c3ccccc3)c12", "inhibition": "-1.83% (inactive)"}
{"compound": "CC(=O)NC(c1cccc(F)c1)c1nc(-c2cccc(F)c2)cs1", "note": "(centres undefined)", "inhibition": "-12% (inactive)"}
{"compound": "C[C@H](NC(=O)c1nc[nH]c1C(=O)NCC(=O)OC(C)(C)C)C(=O)OCc1ccccc1", "inhibition": "17.7% (inactive)"}
{"compound": "CC12CN(Cc3ccccc3)CC(C)(CN(Cc3ccccc3)C1)C2=NO", "inhibition": "31.4% (active)"}
{"compound": "CCn1c(CNC(=O)c2cc(OC)c(OC)c(OC)c2)cc2cc(C)ccc21", "inhibition": "28.2% (active)"}
{"compound": "Nc1nnc(SCC(=O)Nc2ccc3nc(SCC(=O)Nc4ccccc4)sc3c2)s1", "inhibition": "40.5% (active)"}
{"compound": "CCOC(=O)C1C(c2ccc(O)cc2)NC(=O)NC1(O)C(F)(F)F", "note": "(centres undefined)", "inhibition": "5.66% (inactive)"}
{"compound": "CCOC(=O)c1cnc(Nc2nc3ccccc3o2)nc1CSC(=S)N1CCCCC1", "inhibition": "-1.75% (inactive)"}
{"compound": "Cc1ccc(C(=O)O)cc1S(=O)(=O)NCC1CCCO1", "note": "(centres undefined)", "inhibition": "0.46% (inactive)"}
{"compound": "O=C(Nc1ccccc1)c1nnsc1S(=O)(=O)c1ccc(Cl)cc1", "inhibition": "70.3% (active)"}
{"compound": "CCC(Sc1nncn1C)C(=O)Nc1nnc(-c2ccc(Cl)cc2)s1", "note": "(centres undefined)", "inhibition": "-32.3% (inactive)"}
{"compound": "COC(=O)c1c(C)oc(C)c1S(=O)(=O)NCc1ccc(Cl)cc1", "inhibition": "12.7% (inactive)"}
{"compound": "Cc1ccc(C)c(N2CCN(C(=O)Cn3ncn4cccc4c3=O)CC2)c1", "inhibition": "-6.41% (inactive)"}
{"compound": "Cn1cnnc1Sc1ccc(CN2CCN(C3CCCC3)C(CCO)C2)o1", "note": "(centres undefined)", "inhibition": "42.6% (active)"}
{"compound": "Cc1cccc(CSc2ccc(-c3cccs3)nn2)c1", "inhibition": "-4.51% (inactive)"}
{"compound": "O=C(C1CCN(CC2CCCCC2)CC1)N1CCCC1", "inhibition": "-6.1% (inactive)"}
{"compound": "N/C(=N\\OC(=O)CCCC(=O)O)c1ncc(C(F)(F)F)cc1Cl", "inhibition": "3.64% (inactive)"}
{"compound": "O=C(NCc1ccccc1)[C@H]1C[C@@H]1[C@H](NP(=O)(c1ccccc1)c1ccccc1)c1ccccc1", "inhibition": "-6.36% (inactive)"}
{"compound": "CCNc1nc(Oc2ccc(C(=O)OC)cc2)nc(N2CCOCC2)n1", "inhibition": "2.43% (inactive)"}
{"compound": "CN(C)CCOC(=O)C(c1ccccc1)C1(O)CCCC1", "note": "(centres undefined)", "inhibition": "98% (active)"}
{"compound": "CCC(C)[C@H](NC(=O)N1CCn2c1nc1ccccc12)C(=O)NCc1ccc(OC)cc1", "note": "(some centres undefined)", "inhibition": "-15.9% (inactive)"}
{"compound": "CCCCNC(=O)N1CCN(S(C)(=O)=O)CC1", "inhibition": "10.9% (inactive)"}
{"compound": "COc1cc2c3c(c1)/C(=C1/SC(=S)NC1=O)C(=O)N3C(C)(C)C=C2C", "inhibition": "9.66% (inactive)"}
{"compound": "CN(C(=O)CSc1nnc(-c2ccc3c(c2)OCO3)o1)C1CCS(=O)(=O)C1", "note": "(centres undefined)", "inhibition": "0.5% (inactive)"}
{"compound": "OCC1(CCc2ccccc2)CCN(Cc2ccc3nsnc3c2)CC1", "inhibition": "8.32% (inactive)"}
{"compound": "CCOC(=O)N1CCN(C(=O)c2cn(C)c3ccc(S(=O)(=O)N(CC)CC)cc3c2=O)CC1", "inhibition": "-13.5% (inactive)"}
{"compound": "Clc1cc(NC2CCCCC2)ncn1", "inhibition": "98.6% (active)"}
{"compound": "O=C1C=C(c2ccc(Cl)cc2)C(=O)N1Nc1ccccc1", "inhibition": "32% (active)"}
{"compound": "COC(=O)C1=C(N)Oc2cc(C)[nH]c(=O)c2C1c1ccc(Cl)cc1", "note": "(centres undefined)", "inhibition": "0.29% (inactive)"}
{"compound": "COc1cc(/C=C2\\SC(=O)NC2=O)ccc1OCc1ccc(Cl)nc1", "inhibition": "-5.37% (inactive)"}
{"compound": "COC(=O)c1cc(NC(=O)CN2CCN(C(C)=O)CC2)cc(C(=O)OC)c1", "inhibition": "1.81% (inactive)"}
{"compound": "CCc1nc2c(OCc3ccccc3)cccn2c1N(C)C(=O)c1ccco1", "inhibition": "8.33% (inactive)"}
{"compound": "CS(=O)(=O)c1ccc(C(=O)NNC(=O)c2cccs2)cc1", "inhibition": "0.8% (inactive)"}
{"compound": "Cc1cccc2cc3c(N)c(C(=O)N4CCCc5ccccc54)sc3nc12", "inhibition": "26.9% (active)"}
{"compound": "Cc1sc2c(c1C)c(=O)n(-c1ccccc1)c(=O)n2CC(=O)NCC1CCCO1", "note": "(centres undefined)", "inhibition": "27.2% (active)"}
{"compound": "COc1cccc2c1OCC(CN1CCN(C3CCCCC3)C(CCO)C1)=C2", "note": "(centres undefined)", "inhibition": "26.6% (active)"}
{"compound": "CCOC(=O)[C@]12CCCC=C1N(CCC1=CCCCC1)C(=O)[C@H](CC(=O)NCCCOC)C2", "inhibition": "-3.81% (inactive)"}
{"compound": "Cc1cc2cc(CNC(=O)c3cccs3)ccc2[nH]1", "inhibition": "-4.44% (inactive)"}
{"compound": "COc1ccc(N2CC(C(=O)NCCN3C(=O)S/C(=C\\c4cccnc4)C3=O)CC2=O)c(OC)c1", "note": "(centres undefined)", "inhibition": "-13.5% (inactive)"}
{"compound": "CCOc1ccc(N(CC)S(=O)(=O)c2cccc3nsnc23)cc1", "inhibition": "4.82% (inactive)"}
{"compound": "CN(C)Cc1ccc(F)cc1Sc1cc(Cl)ccc1Cl", "inhibition": "43.8% (active)"}
{"compound": "Cc1cccc2c1N(CCOc1ccccc1)C(=O)C2=O", "inhibition": "-0.73% (inactive)"}
{"compound": "CN(C(=O)CN1C(=O)/C(=C/c2ccc(Cl)cc2)SC1=S)C1CCS(=O)(=O)C1", "note": "(centres undefined)", "inhibition": "-3.95% (inactive)"}
{"compound": "O=C1c2ccccc2C(=O)N1CCC(c1ccccc1)c1ccco1", "note": "(centres undefined)", "inhibition": "35.6% (active)"}
{"compound": "C#CCNC(=O)C1=C[C@@H](c2ccccc2)[C@H](CCCO)[C@@H](OCC)O1", "inhibition": "12.4% (inactive)"}
{"compound": "COc1ccc(OC)c(/C=N/NC(=O)c2ccc[n+](CC(=O)c3ccccc3)c2)c1", "inhibition": "-5.54% (inactive)"}
{"compound": "Cc1cc(C)cc(C(=O)N(CCc2ccccc2)C2=CC3CCC(C2)N3C)c1", "note": "(centres undefined)", "inhibition": "2.44% (inactive)"}
{"compound": "COC(=O)[C@@H](NC(=O)Nc1cc(Cl)ccc1C)C(C)C", "inhibition": "8.25% (inactive)"}
{"compound": "COc1cc(CN2CCCC(C(=O)c3ccc(SC)cc3)C2)cc(Cl)c1O", "note": "(centres undefined)", "inhibition": "-23.2% (inactive)"}
{"compound": "CC(C)(C)NC(=O)/C(=C/c1cccnc1)NC(=O)c1ccco1", "inhibition": "-1.31% (inactive)"}
{"compound": "CCCCCCCCCCOC(=O)Cn1c(COc2cccc(OC)c2)[n+](C)c2ccccc21", "inhibition": "36% (active)"}
{"compound": "COC(=O)[C@]12CCCCC=C1N(Cc1ccccc1)C(=O)[C@H](CC(=O)NCc1ccc(C)o1)C2", "inhibition": "-11.9% (inactive)"}
{"compound": "CCN(CC)CCOC(=O)c1ccc(NC(=O)CNC(=O)c2ccccc2)cc1", "inhibition": "-1.05% (inactive)"}
{"compound": "Cn1cccc1C(=O)N1CCc2ccccc2C1", "inhibition": "10.4% (inactive)"}
{"compound": "COc1ccc(C(=O)Oc2ccc(-c3nnco3)cc2)cc1S(=O)(=O)N1CCOCC1", "inhibition": "-11.2% (inactive)"}
{"compound": "C=CCNC(=S)/N=c1/ccccn1Cc1ccccc1", "inhibition": "11.8% (inactive)"}
